From PubChem BioAssay (Tox21)
Calls of active or inactive are those of the source. Calls follow the shape of the dose curve; as a rule, active = well fitted curve in the direction sought with a large enough effect in the repeat runs; inconclusive = weak or mixed curves; inactive = flat fitted curve, though single readings scatter.

Key:
[1] = qHTS assay to test for compound auto fluorescence at 535 nm (green) in HEK293 cells (AID 720680)
[2] = qHTS assay to test for compound auto fluorescence at 460 nm (blue) in HEK293 cell free culture (AID 720681)
How it was run: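 Test compounds were pinned into cell-free culture medium (DMEM with 10% FBS) and fluorescence was read directly at Ex/Em 405/460 nm. Signals were expressed as fluorescence equivalents of triamterene, with DMSO vehicle as control.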

[3] = qHTS assay to test for compound auto fluorescence at 535 nm (green) in HEK293 cell free culture (AID 720682)
How it was run: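 Using fluorescein as calibrant, autofluorescence was quantified at 485/535 nm in cell-free DMEM containing 10% FBS after pintool addition of compound or vehicle.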

[4] = qHTS assay to test for compound auto fluorescence at 590 nm (red) in HEK293 cell free culture (AID 720683)
How it was run: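 Tox21 10K library compounds were pinned into cell-free DMEM with 10% FBS and fluorescence was read at excitation 540 nm. Activity is expressed as Rose Bengal sodium equivalency.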

[5] = qHTS assay to test for compound auto fluorescence at 590 nm (red) in HepG2 cell free culture (AID 720684)
How it was run: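 Ex 540 / Em 590 nm read of compound in cell-free MEM (10% FBS). Rose Bengal sodium reference.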

[6] = qHTS assay to test for compound auto fluorescence at 460 nm (blue) in HepG2 cell free culture (AID 720685)
How it was run: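 Cell-free plates of MEM plus 10% FBS received 23 nL compound or DMSO vehicle; blue-channel (405/460 nm) intensity scored against triamterene as reference fluorophore.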

[7] = qHTS assay to test for compound auto fluorescence at 535 nm (green) in HepG2 cell free culture (AID 720686)
[8] = qHTS assay to test for compound auto fluorescence at 460 nm (blue) in HepG2 cells (AID 720687)
How it was run: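 Cells (2,000/well in MEM with 10% FBS) attached overnight at 37 C, then were exposed to compound or DMSO for 1 hr at 37 C, 5% CO2. Fluorescence read at Ex/Em 405/460 nm, expressed as triamterene-equivalent signal.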
% is scaled to controls: 0 for no effect and ±100 for the full control effect.

ClC/C=C\CCl
inactive: Potency [1] | Potency [2] | Potency [3] | Potency [4] | Potency [5] | Potency [6] | Potency [7] | Potency [8]

Cc1nc(Nc2ncc(C(=O)Nc3c(C)cccc3Cl)s2)cc(N2CCN(CCO)CC2)n1
inactive: Potency [1] | Potency [2] | Potency [3] | Potency [4] | Potency [5] | Potency [6] | Potency [7]

C=CC(C)(CCC=C(C)C)OC(=O)/C=C/c1ccccc1 (stereo not given)
inactive: Potency [1] | Potency [2] | Potency [3] | Potency [4] | Potency [5] | Potency [6] | Potency [7] | Potency [8]

CC(NCCC(c1ccccc1)c1ccccc1)c1ccccc1 (stereo not given)
inactive: Potency [1] | Potency [2] | Potency [3] | Potency [4] | Potency [5] | Potency [6] | Potency [7] | Potency [8]

NC(=O)c1ccccc1N
inactive: Potency [1] | Potency [2] | Potency [3] | Potency [4] | Potency [5] | Potency [6] | Potency [7] | Potency [8]

CCCOc1sc(C(=O)N2CCC(c3cc(CN)ccc3F)CC2)c(C)c1Br
inactive: Potency [1] | Potency [2] | Potency [3] | Potency [4] | Potency [5] | Potency [6]

CCCCCCCC/C=C\CCCCCCCC(=O)OCCOC(=O)CCCCCCC/C=C\CCCCCCCC
inactive: Potency [1] | Potency [2] | Potency [3] | Potency [4] | Potency [5] | Potency [6] | Potency [7] | Potency [8]

CC=O
inactive: Potency [1] | Potency [2] | Potency [3] | Potency [4] | Potency [5] | Potency [6] | Potency [7]

[O]=[Zr]
inactive: Potency [1] | Potency [2] | Potency [3] | Potency [4] | Potency [5] | Potency [6] | Potency [7]

CC(C)(C)c1cc(/C=C2\SC(=N)NC2=O)cc(C(C)(C)C)c1O
inactive: Potency [1] | Potency [2] | Potency [3] | Potency [4] | Potency [5] | Potency [6] | Potency [7] | Potency [8]

C[C@@]12C(=O)OC(=O)[C@]1(C)C1CCC2O1
inactive: fluorescence, % of fluorescein [1] 0.0141% [at 18.6 µM] | fluorescence, % of fluorescent control [2] -0.101% [at 18.6 µM] | activity change [3] -0.057% [at 18.6 µM, stronger effect = higher value] | fluorescence, % of fluorescent control [4] 0.092% [at 18.6 µM] | fluorescence, % of Rose Bengal [5] -0.0041% [at 18.6 µM] | fluorescence, % of fluorescent control [6] -0.0149% [at 18.6 µM]

CC(C)c1ccc(O)c(C(C)C)c1
inactive: Potency [1] | Potency [2] | Potency [3] | Potency [4] | Potency [5] | Potency [6] | Potency [7] | Potency [8]

C[C@@H]1CC[C@H]2C(C)(C)[C@H]3C[C@@]12CC[C@@]3(C)O
inactive: Potency [1] | Potency [2] | Potency [3] | Potency [4] | Potency [5] | Potency [6] | Potency [7]

C=C1C(C)(C)[C@@]2(Cl)C(Cl)[C@]1(Cl)C(Cl)(Cl)C2(Cl)Cl (stereo not given in full)
inactive: Potency [1] | Potency [2] | Potency [3] | Potency [4] | Potency [5] | Potency [6] | Potency [7]

CCCCCCOc1cc(C)c(O)c(C)c1C
inactive: Potency [1] | Potency [2] | Potency [3] | Potency [4] | Potency [5] | Potency [6] | Potency [7] | Potency [8]

O=C1c2c(O)ccc([N+](=O)[O-])c2C(=O)c2c([N+](=O)[O-])ccc(O)c21
inactive: Potency [1] | Potency [2] | Potency [3] | Potency [4] | Potency [5] | Potency [6] | Potency [7] | Potency [8]

CC1=C(/C=C/C(C)=C/C=C/C(C)=C/C(=O)Nc2ccc(O)cc2)C(C)(C)CCC1
inactive: Potency [1] | Potency [2] | Potency [3] | Potency [4] | Potency [5] | Potency [6] | Potency [7]

CCCCCCCC/C=C\CCCCCCCC(=O)NCc1ccc(O)c(OC)c1
inactive: Potency [1] | Potency [2] | Potency [3] | Potency [4] | Potency [5] | Potency [6] | Potency [7] | Potency [8]

CCCCCCCOC(=O)c1ccc(O)cc1
inactive: Potency [1] | Potency [2] | Potency [3] | Potency [4] | Potency [5] | Potency [6] | Potency [7] | Potency [8]

CSc1ccc2c(c1)N(CCC1CCCCN1C)c1ccccc1S2 (stereo not given)
inactive: Potency [1] | Potency [2] | Potency [3] | Potency [4] | Potency [5] | Potency [6]

C=CCCCCCCC=C
inactive: Potency [1] | Potency [2] | Potency [3] | Potency [4] | Potency [5] | Potency [6] | Potency [7] | Potency [8]

CC(C)=C1CC[C@@H](C)CC1=O
inactive: Potency [1] | Potency [2] | Potency [3] | Potency [4] | Potency [5] | Potency [6] | Potency [7] | Potency [8]

CCCCCCC(C)OC(=O)COc1nc(F)c(Cl)c(N)c1Cl (stereo not given)
inactive: Potency [1] | Potency [2] | Potency [3] | Potency [4] | Potency [5] | Potency [6] | Potency [7] | Potency [8]

O=C(O)CCn1c2c(c3ccccc31)C[C@H](NS(=O)(=O)c1ccc(F)cc1)CC2
inactive: Potency [1] | Potency [2] | Potency [3] | Potency [4] | Potency [5] | Potency [6] | Potency [7] | Potency [8]

c1ccc(Sc2ccccc2)cc1
inactive: Potency [1] | Potency [2] | Potency [3] | Potency [4] | Potency [5] | Potency [6] | Potency [7] | Potency [8]

O[C@@H](c1cc(C(F)(F)F)nc2c(C(F)(F)F)cccc12)[C@H]1CCCCN1
inactive: Potency [1] | Potency [2] | Potency [3] | Potency [4] | Potency [5] | Potency [6] | Potency [7]
